Laboratory results published in PubChem BioAssay (NCI).
Compounds without any hit were thinned out: in the full panel of roughly 83,000, 20% have a hit.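 Plates (96-well) were seeded with cells, treated with compound at one concentration, and incubated for 48 hours before percent growth was determined.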 Unmarked numbers belong to inactive results. Calls of active or inactive are those of the source. How the source made its calls: active means growth percent below 10; inactive means the rest.

What was measured:
Assay in all cases: NCI-60 one-dose screen, 48 h (100 = growth as untreated, 0 = no growth, -100 = all killed)
Conditions in all cases: 10 µM unless noted
[1] = system: MOLT-4 leukemia
[2] = system: RPMI-8226 leukemia
[3] = system: OVCAR-8 ovarian
[4] = system: OVCAR-5 ovarian
[5] = system: OVCAR-4 ovarian
[6] = system: SK-OV-3 ovarian
[7] = system: IGROV1 ovarian
[8] = system: OVCAR-3 ovarian
[9] = system: HS 578T breast
[10] = system: NCI/ADR-RES ovarian
[11] = system: T-47D breast
[12] = system: BT-549 breast
[13] = system: MDA-MB-435 melanoma
[14] = system: SW-620 colon
[15] = system: MCF7 breast
[16] = system: HCT-116 colon
[17] = system: HCC-2998 colon
[18] = system: KM12 colon

| SMILES | growth [1] | growth [2] | growth [3] | growth [4] | growth [5] | growth [6] | growth [7] | growth [8] | growth [9] | growth [10] | growth [11] | growth [12] | growth [13] | growth [14] | growth [15] | growth [16] | growth [17] | growth [18] |
| --- | --- | --- | --- | --- | --- | --- | --- | --- | --- | --- | --- | --- | --- | --- | --- | --- | --- | --- |
| CC(C)(C)C(=O)OCOP(=O)(OCOC(=O)C(C)(C)C)C1CCCN(O)C1=O (stereo not given) | 3.92% (active) | -18% (active) | 5.69% (active) | 32.5% | 11.2% | 12.2% | -4.01% (active) | 4.08% (active) | -8.85% (active) | 1.93% (active) | 8.21% (active) | 4.85% (active) | 36.6% | 22.9% | 0.807% (active) | 1.32% (active) | 5.6% (active) | -3.46% (active) |
| CCN(CC)c1ccc2c(c1)OC(N)=C(C#N)C2c1cc(OC)c2c(c1)OCO2 (stereo not given) | 23.7% | 26.6% | 17.6% | 51.6% | 43.5% | 9.72% (active) | 24% | -30.7% (active) | 9.12% (active) | -5.05% (active) | 57.1% | 16.6% | -13% (active) | 20.6% | 14.4% | -8.55% (active) | -3.32% (active) | 2.07% (active) |
| Cc1cc(C)cc(Nc2nc3c(s2)CC[C@@]2(C)C3=CC[C@@H]3[C@@H]2CC[C@]2(C)C(=O)CC[C@@H]32)c1 | 10.3% | 4.21% (active) | 50.4% | 93.3% | 70% | 79.8% | 85.2% | 23.8% | 58.3% | 74.5% | 28.9% | 47.2% | 72.8% | 37.8% | 16.9% | 6.21% (active) | 94.2% | 55.5% |
| CN1C(=O)N[C@H]2[C@@H]3NC(=O)c4ccc(Br)n4[C@@H]3C[C@]21O | -9.97% (active) | -23.2% (active) | -12.4% (active) | -2.49% (active) | -13.9% (active) | -2.3% (active) | -13.9% (active) | -28.7% (active) | -28.5% (active) | 48.6% | -10.6% (active) | -47.8% (active) | -30.6% (active) | -4.51% (active) | -4.96% (active) | -17.1% (active) | -24.1% (active) | -12.8% (active) |
| C[C@@]1(CCCCCCCCCc2ccc(O)cc2)C[C@]2(C)OC(=O)C[C@@H]2OO1 | 78% | 83% | 94.5% | 94.7% | 85.5% | 122% | -51.3% (active) | 126% | 92.9% | 53.4% | 83.9% | 102% | 109% | 103% | 117% | 77.5% | 105% | 127% |
| CCOC(=O)[C@@H](C)C[C@H](Cc1ccccc1)NC(=O)c1csc([C@@H](C[C@H](C(C)C)N(C)C(=O)CNC(=O)[C@H]2CCCCN2C)OC(C)=O)n1 | 19.7% | 15.4% | 9.59% (active) | 32.1% | 46.4% | 21.9% | 33.4% | -17.4% (active) | 3.01% (active) | 74.7% | 47.5% | 30.9% | -63.8% (active) | 24.5% | 17.9% | 3.7% (active) | 8.98% (active) | 12% |
| CCCCN(CCCC)P(=O)(Oc1ccccc1)Oc1ccccc1 | 39.4% | 54.4% | 84.1% | 94.1% | 51.5% | 66.7% | 57.3% | 87.2% | 85.3% | 51.4% | 47.4% | 73.5% | 71.4% | 52% | 48.4% | 29.2% | 83.7% | 58.6% |
| CC[C@H](C)[C@H](NC(=O)[C@H]1CCCCN1C)C(=O)N(C)[C@H](C[C@@H](OC(C)=O)c1cccc(C(=O)N[C@@H](Cc2ccccc2)C[C@H](C)C(=O)O)n1)C(C)C | 17.8% | 22.7% | 17.7% | 52% | 34.7% | 8.71% (active) | 25.7% | -27.7% (active) | 28.1% | 15.6% | 66.8% | -18.7% (active) | -48.8% (active) | 28.3% | 14.7% | -0.292% (active) | 17.1% | -6.52% (active) |
| Cn1cccc1C1CC(=O)N(CCC[Se]C#N)C1=O (stereo not given) | 3.58% (active) | 64.4% | -51.5% (active) | 20.4% | 31.2% | -15.7% (active) | -44.1% (active) | -45.5% (active) | -8.66% (active) | -0.356% (active) | 71.7% | -93.5% (active) | -6.27% (active) | 56.7% | 9.04% (active) | 2.78% (active) | 83.1% | 12.3% |
| COc1cccc2c1c(C(=O)c1ccco1)cn2Cc1ccc(F)cc1 | 307% | 182% | 108% | 122% | 114% | 122% | 8.63% (active) | 108% | 122% | 104% | 97.2% | 116% | 148% | 109% | 99.6% | 111% | 102% | 116% |
| C[Se]C(=O)c1ccccc1OC(C)=O | 54.8% | 88.6% | 35.1% | 54.3% | 85.3% | 118% | 46.1% | 55.3% | 35.3% | 35% | 89.1% | 27.9% | 46.4% | 79.6% | 53.3% | 19.6% | 95.5% | 88.9% |
| COC(=O)[C@@H](C)C[C@H](Cc1ccccc1)NC(=O)c1csc([C@@H](C[C@H](C(C)C)N(C)C(=O)[C@@H](NC(=O)C23CC(NC(C)=O)(C2)C3)C2CC2)OC(C)=O)n1 | 57.4% | 12% | 69.1% | 103% | 77.7% | 78.9% | 49.4% | -7.77% (active) | 7.48% (active) | 97.8% | 62.7% | 51.5% | -16.5% (active) | 41.3% | 18.9% | 20.6% | 49.3% | 28% |
| C/C(=C\c1ccn(-c2ccc(N)cc2C(F)(F)F)n1)[C@@H]1C[C@@H]2O[C@]2(C)CCC[C@H](C)[C@H](O)[C@@H](C)C(=O)C(C)(C)[C@@H](O)CC(=O)O1 | 9.23% (active) | 5.57% (active) | 17.4% | 24.1% | 69.7% | 0.896% (active) | 43.5% | 12.5% | -10.7% (active) | 1.74% (active) | 39.1% | 27% | -61.7% (active) | 23.9% | 16.4% | 12.1% | 14.1% | 11.4% |
| Brc1ccc2c(c1)c(-c1nc(-c3c[nH]c4ncccc34)cs1)cn2CCN1CCOCC1 | 41.3% | 40.1% | 45.6% | 76.9% | 57.3% | 84.8% | 29.5% | 72.9% | 66.8% | 50.3% | 1.14% (active) | 77.6% | 85.7% | 85.8% | 18.3% | 68.1% | 88.7% | 40.3% |
| C1CCC2(CC1)OOCNCOO2 | 77.9% | 102% | 101% | 109% | 112% | 105% | 104% | 103% | 115% | 101% | 89.8% | 106% | 101% | 103% | 45.7% | 92.8% | 106% | 95.9% |
